The supplement of paper PMC7411054

Assays:
Assay in all cases: phenotypically active (imaging signature differs from DMSO and reproducible) at any of 0.3-9 uM (binary (1 = active, 0 = inactive)); higher = active
Settings in all cases: treatment time: 24 h
A549-ACTB-RAB5A = test system: A549-ACTB-RAB5A
Method in brief: (§1)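 Fifteen reporter lines derived from A549, HepG2 and WPMY1 cells by gene editing, carrying BFP for segmentation plus GFP and RFP/FusionRed markers, were exposed to 0.3, 1, 3 or 9 µM for 24 h in four wells each and imaged live. Live-cell features from each well were normalised to solvent control wells. A well set counted as deviating when ≥3 of 4 wells lay beyond the 95th percentile of control Euclidean distances, and as reproducible when the median replicate Pearson correlation exceeded the 95th percentile of non-replicates. Phenotypic activity was assigned only when both criteria were met.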

A549-CANX-COX4 = test system: A549-CANX-COX4
Method in brief: as §1

A549-GM130-SQSTM1 = test system: A549-GM130-SQSTM1
Method in brief: as §1

A549-TP53BP1-CLTA = test system: A549-TP53BP1-CLTA
Method in brief: as §1

A549-TUBA1B-RELA = test system: A549-TUBA1B-RELA
Method in brief: as §1

HepG2-ACTB-RAB5A = test system: HepG2-ACTB-RAB5A
Method in brief: as §1

HepG2-CANX-COX4 = test system: HepG2-CANX-COX4
Method in brief: as §1

HepG2-GM130-SQSTM1 = test system: HepG2-GM130-SQSTM1
Method in brief: as §1

HepG2-TP53BP1-CLTA = test system: HepG2-TP53BP1-CLTA
Method in brief: as §1

HepG2-TUBA1B-RELA = test system: HepG2-TUBA1B-RELA
Method in brief: as §1

WPMY1-ACTB-RAB5A = test system: WPMY1-ACTB-RAB5A
Method in brief: as §1

WPMY1-CANX-COX4 = test system: WPMY1-CANX-COX4
Method in brief: as §1

WPMY1-GM130-SQSTM1 = test system: WPMY1-GM130-SQSTM1
Method in brief: as §1

WPMY1-TP53BP1-CLTA = test system: WPMY1-TP53BP1-CLTA
Method in brief: as §1

WPMY1-TUBA1B-RELA = test system: WPMY1-TUBA1B-RELA
Method in brief: as §1

Measured: phenotypically active

CCCCC1=NC2(CCCC2)C(=O)N1Cc1ccc(-c2ccccc2-c2nnn[nH]2)cc1 [irbesartan]
inactive: A549-ACTB-RAB5A 0 | A549-CANX-COX4 0 | A549-GM130-SQSTM1 0 | A549-TP53BP1-CLTA 0 | A549-TUBA1B-RELA 0 | HepG2-ACTB-RAB5A 0 | HepG2-CANX-COX4 0 | HepG2-GM130-SQSTM1 0 | HepG2-TP53BP1-CLTA 0 | HepG2-TUBA1B-RELA 0 | WPMY1-ACTB-RAB5A 0 | WPMY1-CANX-COX4 0 | WPMY1-GM130-SQSTM1 0 | WPMY1-TP53BP1-CLTA 0 | WPMY1-TUBA1B-RELA 0

Cc1ccnn1-c1ccc(C(=O)N2CCN(S(=O)(=O)c3ccc(Cl)c(C(F)(F)F)c3)CC2)cc1
inactive: A549-ACTB-RAB5A 0 | A549-CANX-COX4 0 | A549-GM130-SQSTM1 0 | A549-TP53BP1-CLTA 0 | A549-TUBA1B-RELA 0 | HepG2-ACTB-RAB5A 0 | HepG2-CANX-COX4 0 | HepG2-GM130-SQSTM1 0 | HepG2-TP53BP1-CLTA 0 | HepG2-TUBA1B-RELA 0 | WPMY1-ACTB-RAB5A 0 | WPMY1-CANX-COX4 0 | WPMY1-GM130-SQSTM1 0 | WPMY1-TP53BP1-CLTA 0 | WPMY1-TUBA1B-RELA 0

COc1ccc2c(c1)c(CC(=O)O)c(C)n2C(=O)c1ccc(Cl)cc1 [indomethacin]
inactive: A549-ACTB-RAB5A 0 | A549-CANX-COX4 0 | A549-GM130-SQSTM1 0 | A549-TP53BP1-CLTA 0 | A549-TUBA1B-RELA 0 | HepG2-ACTB-RAB5A 0 | HepG2-CANX-COX4 0 | HepG2-GM130-SQSTM1 0 | HepG2-TP53BP1-CLTA 0 | HepG2-TUBA1B-RELA 0 | WPMY1-ACTB-RAB5A 0 | WPMY1-CANX-COX4 0 | WPMY1-GM130-SQSTM1 0 | WPMY1-TP53BP1-CLTA 0 | WPMY1-TUBA1B-RELA 0

COc1ccc2cc(CCC(C)=O)ccc2c1 [nabumetone]
inactive: A549-ACTB-RAB5A 0 | A549-CANX-COX4 0 | A549-GM130-SQSTM1 0 | A549-TP53BP1-CLTA 0 | A549-TUBA1B-RELA 0 | HepG2-ACTB-RAB5A 0 | HepG2-CANX-COX4 0 | HepG2-GM130-SQSTM1 0 | HepG2-TP53BP1-CLTA 0 | HepG2-TUBA1B-RELA 0 | WPMY1-ACTB-RAB5A 0 | WPMY1-CANX-COX4 0 | WPMY1-GM130-SQSTM1 0 | WPMY1-TP53BP1-CLTA 0 | WPMY1-TUBA1B-RELA 0

CN(C)CCOC(c1ccc(Cl)cc1)c1ccccn1 (stereo not given) [carbinoxamine]
inactive: A549-ACTB-RAB5A 0 | A549-CANX-COX4 0 | A549-GM130-SQSTM1 0 | A549-TP53BP1-CLTA 0 | A549-TUBA1B-RELA 0 | HepG2-ACTB-RAB5A 0 | HepG2-CANX-COX4 0 | HepG2-GM130-SQSTM1 0 | HepG2-TP53BP1-CLTA 0 | HepG2-TUBA1B-RELA 0 | WPMY1-ACTB-RAB5A 0 | WPMY1-CANX-COX4 0 | WPMY1-GM130-SQSTM1 0 | WPMY1-TP53BP1-CLTA 0 | WPMY1-TUBA1B-RELA 0

COc1cc2c3cc1Oc1cc(ccc1O)C[C@@H]1c4c(cc(OC)c(O)c4Oc4ccc(cc4)C[C@@H]3N(C)CC2)CC[N+]1(C)C [(+)-Tubocurarine chloride]
inactive: A549-ACTB-RAB5A 0 | A549-CANX-COX4 0 | A549-GM130-SQSTM1 0 | A549-TP53BP1-CLTA 0 | A549-TUBA1B-RELA 0 | HepG2-ACTB-RAB5A 0 | HepG2-CANX-COX4 0 | HepG2-GM130-SQSTM1 0 | HepG2-TP53BP1-CLTA 0 | HepG2-TUBA1B-RELA 0 | WPMY1-ACTB-RAB5A 0 | WPMY1-CANX-COX4 0 | WPMY1-GM130-SQSTM1 0 | WPMY1-TP53BP1-CLTA 0 | WPMY1-TUBA1B-RELA 0

COP(=O)(OC)OC(c1ccc(Cl)cc1)P(=O)(OC)OC (stereo not given)
inactive: A549-ACTB-RAB5A 0 | A549-CANX-COX4 0 | A549-GM130-SQSTM1 0 | A549-TP53BP1-CLTA 0 | A549-TUBA1B-RELA 0 | HepG2-ACTB-RAB5A 0 | HepG2-CANX-COX4 0 | HepG2-GM130-SQSTM1 0 | HepG2-TP53BP1-CLTA 0 | HepG2-TUBA1B-RELA 0 | WPMY1-ACTB-RAB5A 0 | WPMY1-CANX-COX4 0 | WPMY1-GM130-SQSTM1 0 | WPMY1-TP53BP1-CLTA 0 | WPMY1-TUBA1B-RELA 0

O=C(O)c1cc(=O)c(O)c(C(=O)O)o1 [Meconic acid]
inactive: A549-ACTB-RAB5A 0 | A549-CANX-COX4 0 | A549-GM130-SQSTM1 0 | A549-TP53BP1-CLTA 0 | A549-TUBA1B-RELA 0 | HepG2-ACTB-RAB5A 0 | HepG2-CANX-COX4 0 | HepG2-GM130-SQSTM1 0 | HepG2-TP53BP1-CLTA 0 | HepG2-TUBA1B-RELA 0 | WPMY1-ACTB-RAB5A 0 | WPMY1-CANX-COX4 0 | WPMY1-GM130-SQSTM1 0 | WPMY1-TP53BP1-CLTA 0 | WPMY1-TUBA1B-RELA 0

NC(=O)C(c1ccccc1)(c1ccc(F)cc1)c1ccc(F)cc1 [senicapoc]
inactive: A549-ACTB-RAB5A 0 | A549-CANX-COX4 0 | A549-GM130-SQSTM1 0 | A549-TP53BP1-CLTA 0 | A549-TUBA1B-RELA 0 | HepG2-ACTB-RAB5A 0 | HepG2-CANX-COX4 0 | HepG2-GM130-SQSTM1 0 | HepG2-TP53BP1-CLTA 0 | HepG2-TUBA1B-RELA 0 | WPMY1-ACTB-RAB5A 0 | WPMY1-CANX-COX4 0 | WPMY1-GM130-SQSTM1 0 | WPMY1-TP53BP1-CLTA 0 | WPMY1-TUBA1B-RELA 0

CCOc1cc([C@@H](CS(C)(=O)=O)N2C(=O)c3cccc(NC(C)=O)c3C2=O)ccc1OC [apremilast]
inactive: A549-ACTB-RAB5A 0 | A549-CANX-COX4 0 | A549-GM130-SQSTM1 0 | A549-TP53BP1-CLTA 0 | A549-TUBA1B-RELA 0 | HepG2-ACTB-RAB5A 0 | HepG2-CANX-COX4 0 | HepG2-GM130-SQSTM1 0 | HepG2-TP53BP1-CLTA 0 | HepG2-TUBA1B-RELA 0 | WPMY1-ACTB-RAB5A 0 | WPMY1-CANX-COX4 0 | WPMY1-GM130-SQSTM1 0 | WPMY1-TP53BP1-CLTA 0 | WPMY1-TUBA1B-RELA 0

CC(C)c1ccc2oc3nc(N)c(C(=O)O)cc3c(=O)c2c1 [Amlexanox]
inactive: A549-ACTB-RAB5A 0 | A549-CANX-COX4 0 | A549-GM130-SQSTM1 0 | A549-TP53BP1-CLTA 0 | A549-TUBA1B-RELA 0 | HepG2-ACTB-RAB5A 0 | HepG2-CANX-COX4 0 | HepG2-GM130-SQSTM1 0 | HepG2-TP53BP1-CLTA 0 | HepG2-TUBA1B-RELA 0 | WPMY1-ACTB-RAB5A 0 | WPMY1-CANX-COX4 0 | WPMY1-GM130-SQSTM1 0 | WPMY1-TP53BP1-CLTA 0 | WPMY1-TUBA1B-RELA 0
